Measured values from the supplement of paper PMC9694430.

Experiments:
Experiment in all cases: thermal shift delta Tm vs DMSO control; higher = stronger stabilization (binding)
Settings in all cases: 12.5 µM; protein concentration 2 µM
LOC_OS04G57630-cb004 = tested on: LOC_OS04G57630-cb004
Procedure, shortened: (§1)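 Thermal shift values come from differential scanning fluorimetry on purified rice kinase domains made in E. coli, with melting temperatures obtained from Boltzmann fits. Samples of 19.5 μl held 2 μM kinase, 100 mM potassium phosphate pH 7.5, 150 mM NaCl, 10% glycerol, 5 × SYPRO Orange and compound in DMSO, and were heated from 25°C to 95°C at 0.05°C/s. Each shift is a triplicate mean relative to the DMSO-only protein sample.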

LOC_OS05G07850-cb002 = tested on: LOC_OS05G07850-cb002
Procedure, shortened: as §1

LOC_OS05G16824-cb004 = tested on: LOC_OS05G16824-cb004
Procedure, shortened: as §1

LOC_OS05G28520-cb001 = tested on: LOC_OS05G28520-cb001
Procedure, shortened: as §1

LOC_OS05G30820-cb001 = tested on: LOC_OS05G30820-cb001
Procedure, shortened: as §1

LOC_OS05G43570-cb004 = tested on: LOC_OS05G43570-cb004
Procedure, shortened: as §1

LOC_OS06G16330-cb003 = tested on: LOC_OS06G16330-cb003
Chain of LOC_OS06G16330-cb003 (as listed by the source): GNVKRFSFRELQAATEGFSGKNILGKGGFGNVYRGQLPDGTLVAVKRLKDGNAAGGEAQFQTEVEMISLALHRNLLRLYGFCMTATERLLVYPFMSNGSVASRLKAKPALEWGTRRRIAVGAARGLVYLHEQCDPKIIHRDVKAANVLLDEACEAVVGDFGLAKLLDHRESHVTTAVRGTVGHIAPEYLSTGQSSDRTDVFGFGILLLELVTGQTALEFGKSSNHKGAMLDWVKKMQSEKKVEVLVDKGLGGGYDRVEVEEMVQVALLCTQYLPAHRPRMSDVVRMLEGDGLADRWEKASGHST
Procedure, shortened: as §1

LOC_OS06G22820-cb001 = tested on: T1, LOC_OS06G22820-cb001
T1 sequence (whole entry): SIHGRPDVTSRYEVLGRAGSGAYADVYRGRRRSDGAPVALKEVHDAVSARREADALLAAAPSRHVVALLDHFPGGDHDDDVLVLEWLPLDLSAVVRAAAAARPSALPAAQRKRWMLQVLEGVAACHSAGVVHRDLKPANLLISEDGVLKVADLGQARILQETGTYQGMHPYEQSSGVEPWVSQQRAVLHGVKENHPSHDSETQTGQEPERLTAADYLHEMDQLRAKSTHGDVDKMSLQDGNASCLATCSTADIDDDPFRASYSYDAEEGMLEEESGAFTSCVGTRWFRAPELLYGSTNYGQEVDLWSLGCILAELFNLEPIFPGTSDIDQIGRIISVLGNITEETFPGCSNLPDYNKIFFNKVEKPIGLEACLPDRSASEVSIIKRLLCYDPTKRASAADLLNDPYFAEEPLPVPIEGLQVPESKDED
Procedure, shortened: as §1

LOC_OS07G06570-cb004 = tested on: LOC_OS07G06570-cb004
Procedure, shortened: as §1

LOC_OS07G07230-cb001 = tested on: LOC_OS07G07230-cb001
Procedure, shortened: as §1
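Also: purified Escherichia coli-expressed rice kinase domain construct.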

| Structure (SMILES) | thermal shift delta Tm (LOC_OS04G57630-cb004) [°C] | thermal shift delta Tm (LOC_OS05G07850-cb002) [°C] | thermal shift delta Tm (LOC_OS05G16824-cb004) [°C] | thermal shift delta Tm (LOC_OS05G28520-cb001) [°C] | thermal shift delta Tm (LOC_OS05G30820-cb001) [°C] | thermal shift delta Tm (LOC_OS05G43570-cb004) [°C] | thermal shift delta Tm (LOC_OS06G16330-cb003) [°C] | thermal shift delta Tm (LOC_OS06G22820-cb001) [°C] | thermal shift delta Tm (LOC_OS07G06570-cb004) [°C] | thermal shift delta Tm (LOC_OS07G07230-cb001) [°C] |
| --- | --- | --- | --- | --- | --- | --- | --- | --- | --- | --- |
| O=C1CCc2c(Oc3ccc4c(c3)[C@@H]3[C@H](O4)[C@H]3c3nc4cc(C(F)(F)F)ccc4[nH]3)ccnc2N1 [Lifirafenib (BGB-283)] | 5.81 | 9.47 | -0.92 | 0.64 | 0.42 | 1.09 | 2.37 | 1.16 | 1.23 | -0.15 |
| FC(F)(F)c1ccc(CNc2ccc(Cc3c[nH]c4ncc(Cl)cc34)cn2)cn1 [Pexidartinib (PLX3397)] | 1.53 | 8.75 | 5.17 | 1.46 | 0.74 | 0.8 | 8.9 | 0.41 | 0.14 | -0.31 |
| CCc1nc(C(N)=O)c(Nc2ccc(N3CCC(N4CCN(C)CC4)CC3)c(OC)c2)nc1NC1CCOCC1 [Gilteritinib (ASP2215)] | 5.73 | 17.4 | 9.44 | 1.33 | 0.92 | 1.54 | 15.3 | 0.74 | 1.35 | 0.17 |
| C=CC(=O)Nc1cccc(Nc2nc(Nc3ccc(N4CCN(C(C)=O)CC4)cc3OC)ncc2C(F)(F)F)c1 [Rociletinib (CO-1686, AVL-301)] | 0.55 | 10.2 | 4.44 | 0.98 | 0.73 | 0.4 | 4.77 | 0.68 | 1.54 | 1.09 |
| Cn1cnc2c(F)c(Nc3ccc(Br)cc3F)c(C(=O)NOCCO)cc21 | 0.45 | 1.86 | -1.71 | 0.55 | 0.44 | 0.51 | -0.03 | 0.61 | 1.32 | -0.18 |
| NC(=O)c1cnc(N[C@@H]2CCCC[C@@H]2N)nc1Nc1cccc(-n2nccn2)c1 | 0.91 | 6.88 | 6.77 | -0.14 | 2.09 | 0.39 | 5.31 | 0.77 | 1.27 | 0.71 |
| Cc1nc(-c2cn3c(n2)-c2ccc(-c4cnn(C(C)(C)C(N)=O)c4)cc2OCC3)n(C(C)C)n1 [Taselisib (GDC 0032)] | 0.16 | 0.89 | 0.74 | 0.19 | 0.59 | 0.36 | -0.08 | 0.16 | 1.28 | 0.87 |
| CCNc1nc(Nc2cc(F)c(C(=O)N3CCOCC3)cc2OC)ncc1C(F)(F)F | 0 | 3.03 | 1.21 | 0.71 | 0.46 | 0.26 | 0.76 | 0.28 | 0.96 | -0.16 |
| Cc1ccc(NC(=O)c2cccc(C(C)(C)C#N)c2)cc1Nc1ccc2ncn(C)c(=O)c2c1 | 0.41 | 0.77 | -1.17 | 0.69 | 0.63 | 0.64 | 0.8 | 0.86 | 0.75 | 0.34 |
| NC[C@@](O)(c1ccc(Cl)cc1)c1ccc(-c2cn[nH]c2)cc1 | 0.11 | 1.75 | 0.67 | 0.5 | 0.47 | 2.11 | 0.77 | 0.65 | 0.91 | 0.04 |
| C=CC(=O)Nc1cccc(Oc2nc(Nc3ccc(N4CCN(C)CC4)cc3OC)ncc2Cl)c1 | -0.7 | 8.75 | -3.25 | 0.26 | 0.41 | 0.58 | -0.17 | 0.37 | 0.31 | 0.24 |
| CS(=O)(=O)c1cccc(CNc2nc(Nc3ccc4c(c3)CCC(=O)N4)ncc2C(F)(F)F)c1 | 1.7 | 8.91 | 11.1 | 1.18 | 2.8 | 0.96 | 6.92 | 0.35 | 0.43 | -0.39 |
| COc1ccc(/C=C/C(=O)C2(C(=O)/C=C/c3ccc(OC)c(OC)c3)CCCCC2)cc1OC | -0.06 | 0.62 | -3.56 | 0.12 | 0.75 | 0.25 | -0.37 | 0.49 | 2.62 | 0.7 |
| O=C(c1ccc(F)c(F)c1Nc1ccc(I)cc1F)N1CC(O)([C@@H]2CCCCN2)C1 [Cobimetinib (GDC-0973, RG7420)] | 0.22 | 0.2 | -1.19 | 0.07 | 0.47 | 0.39 | -0.17 | 0.43 | 1.59 | 0.43 |
| CCOC(=O)c1cnc2ccc(-c3cncc(NS(=O)(=O)c4ccccc4)c3)cn12 | 0.28 | 3.75 | 1.63 | 0.65 | 0.47 | 0.51 | 2.32 | 0.38 | 0.45 | 0.1 |
| O=C(NCc1cccc(O)c1)Nc1nc(-c2ccncc2)cs1 | 1.08 | 3.27 | -3.55 | 0.81 | 0.5 | 1.02 | 0.47 | 0.43 | 1.09 | 0.35 |
| CNC(=O)c1cc(Oc2ccc(NC(=O)Nc3cc(C(C)(C)C)nn3-c3ccc4ncccc4c3)c(F)c2)ccn1 [Rebastinib (DCC-2036)] | 10.4 | 14.3 | 0.76 | 0.81 | 1.05 | 0.62 | 10 | 0.59 | 0.44 | -0.15 |
| CS(=O)(=O)N1CCN(Cc2cc3nc(-c4cccc5[nH]ncc45)nc(N4CCOCC4)c3s2)CC1 [Pictilisib (GDC-0941)] | -0.38 | 5.5 | 0.86 | 0.48 | 0.36 | 0.46 | 0.57 | 0.43 | 0.46 | 0.23 |
